# PubChem BioAssay (NCATS)
# Records with an inconclusive call do not appear. The source made the active and inactive calls. The call rests on the fitted dose curve; in most records, active means well fitted curve in the direction sought with a large enough effect; inconclusive means small, poorly fitted or top-dose-only effect, or another doubt; inactive means no such curve, though single readings can be large; an effect the other way counts as inactive or inconclusive.
# Test: Cell Viability qHTS for small molecule stabilizers of the endoplasmic reticulum resident proteome (AID 1508629);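 further: human SH-SY5Y neuroblastoma cells carrying the GLuc-SERCaMP reporter; compound exposure about 46 h in total before the viability read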
# Conditions: cell viability counter-screen, 100 nM thapsigargin for final 4 h
# On the % scale 0 is the no-effect control and ±100 the full control effect.
row,Structure (SMILES),max response
1,CN1[C@@H]2CC[C@H]1CC(OC(=O)c1cc(Cl)cc(Cl)c1)C2 (stereo partly drawn),-1.72% (inactive)
2,CN1C2CCC(C)(C)C1CC(OC(=O)C(O)(c1cccs1)c1cccs1)C2 (stereo not drawn),-12.1% (inactive)
3,CC(C)=CCN1CC[C@@]2(C)c3cc(O)ccc3C[C@@H]1[C@@H]2C,-7.58% (inactive)
4,O=C1NCN(c2ccccc2)C12CCN(CCCOc1ccc(F)cc1)CC2,-6.39% (inactive)

# Test: Primary qHTS for small molecule stabilizers of the endoplasmic reticulum resident proteome: Secreted ER Calcium Modulated Protein (SERCaMP) assay (AID 1508630)
# Conditions: SH-SY5Y GLuc-SERCaMP (Gaussia luciferase released on ER calcium loss) secretion, thapsigargin, luminescence; series mostly up to 38.4 µM; activity change, negative = inhibition: at the top concentration
# Procedure, shortened: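 GLuc-SERCaMP-expressing SH-SY5Y cells, pretreated 16 h with compound, are challenged with thapsigargin to empty ER calcium stores; after 4 h, coelenterazine is added directly to the medium and luminescence is imaged.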
Structure (SMILES),"activity change, negative = inhibition",outcome
COc1ccc2c(C(=O)c3ccc(Cl)cc3)c(C)n(CC(=O)O)c2c1,-4.62% (inactive),
CCNc1nc(Cl)nc(NCC)n1,-19.9% (inactive),
COc1cc(N)c(Cl)cc1C(=O)NC1CN2CCC1CC2 (stereo not drawn),,inactive
CC(C)C(Br)C(=O)NC(N)=O (stereo not drawn),-23.7% (inactive),
CC1=C2[C@H]3OC(=O)[C@@H](C)[C@@H]3CC[C@@]2(C)C=CC1=O,50.9% (inactive),
CN1C(=O)CN=C(c2ccccc2)c2cc([N+](=O)[O-])ccc21,1.35% (inactive),
COc1ccc2c3c1O[C@H]1[C@@H](O)C=C[C@H]4[C@@H](C2)N(C)CC[C@@]341,0.422% [at 76.3 µM] (inactive),
CC(C)=C[C@@H]1[C@@H](C(=O)OCc2coc(Cc3ccccc3)c2)C1(C)C,-8.37% (inactive),
c1ccc2c(c1)Sc1ccccc1N2CC1CN2CCC1CC2 (stereo not drawn),371% (inactive),
Oc1ccc([C@H]2CNCc3c2ccc(O)c3O)cc1O,-15.7% (inactive),
CC(Cc1ccccc1)NCc1ccccc1Cl (stereo not drawn),33.1% (inactive),
COc1ccc(OC)c(CC(C)N)c1 (stereo not drawn),-26.9% [at 76.3 µM] (inactive),
ClC1=C(Cl)C2(Cl)C(CBr)CC1(Cl)C2(Cl)Cl (stereo not drawn),50.6% (inactive),
O=C(NC(=O)c1c(F)cccc1F)Nc1cc(Cl)c(OC(F)(F)C(F)C(F)(F)F)cc1Cl (stereo not drawn),-11.3% (inactive),
